Whole data set: some 18,000 sequences, median “log2 normalized intensity” near 0.39, cut for the highest 2% near 6.6. This is one part of a sample in which the highest values are shown more often than they occur.
biological target: T1, HNF4alpha2 (COS-7 nuclear extract) (Homo sapiens, UniProt P41235 1-474); experiment: protein-binding microarray; COS-7 nuclear extract on double-stranded Agilent 4x180k PBM; binding buffer, salt, pH and temperature not given in the material; high values mean tight binding; settings: chain copies: 2; label: 3' end of strand 1 on the slide; dsDNA, one strand shown
T1 sequence: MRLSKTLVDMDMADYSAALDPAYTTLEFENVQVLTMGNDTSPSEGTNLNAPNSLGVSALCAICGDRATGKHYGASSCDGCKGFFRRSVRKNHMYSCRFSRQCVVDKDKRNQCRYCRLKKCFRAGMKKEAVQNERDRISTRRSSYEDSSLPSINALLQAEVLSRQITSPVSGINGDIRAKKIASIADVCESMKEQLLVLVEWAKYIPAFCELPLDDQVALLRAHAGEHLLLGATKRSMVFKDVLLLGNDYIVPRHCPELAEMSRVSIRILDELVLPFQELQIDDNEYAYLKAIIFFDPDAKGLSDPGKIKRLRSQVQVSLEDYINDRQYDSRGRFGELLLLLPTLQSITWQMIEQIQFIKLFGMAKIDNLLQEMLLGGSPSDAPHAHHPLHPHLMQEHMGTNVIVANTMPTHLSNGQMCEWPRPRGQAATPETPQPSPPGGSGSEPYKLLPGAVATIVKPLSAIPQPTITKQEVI
How it was run: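 The binding signal is Agilent software's gProcessedSignal after background correction and normalization. Arrays were a custom Agilent SurePrint G3 4x180k design of double-stranded ~60-nt oligonucleotides with ~44,000 test sequences in quadruplicate, probed with nuclear extracts of COS-7 cells transiently expressing a human HNF4α isoform. Scans were made at 2-µm resolution on an Agilent G2565CA scanner.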

Row | Sequence | binding signal
1 | TACCAAGGCTCAGAGGTCAAGTCACTGCTCGCCTAGGGAGATTAGAGTATCGGTCGA | 2.57 log2 normalized intensity
2 | CCCTTTGGCCTTTCTAATTATTTACAGGGAGCCTAGGGAGATTAGAGTATCGGTCGA | 0.82 log2 normalized intensity
3 | TCCTCCAAAACCCAGTTCATAGGTCAATTCGCCTAGGGAGATTAGAGTATCGGTCGA | 4.02 log2 normalized intensity
4 | AATGTTTGTAGGGACTTTGACCCCTAAAACGCCTAGGGAGATTAGAGTATCGGTCGA | 8.73 log2 normalized intensity
5 | CTAGGCTCCAGGGCACTGCCCTTTGGAACCGCCTAGGGAGATTAGAGTATCGGTCGA | 6.71 log2 normalized intensity
6 | AGCGGCCTTCCCCTTTTTCTGTAAAGCTTTGCCTAGGGAGATTAGAGTATCGGTCGA | 1.21 log2 normalized intensity
7 | CCTAAATCTAAGCTGGACTTTGAACTTCATGCCTAGGGAGATTAGAGTATCGGTCGA | 8.99 log2 normalized intensity
8 | TGATAAGCAAGATGACTTTGGTCTAGACACGCCTAGGGAGATTAGAGTATCGGTCGA | 0.829 log2 normalized intensity
9 | CTGCAAAGAAGTCAAACTTTGGACCCACTGGCCTAGGGAGATTAGAGTATCGGTCGA | 5.97 log2 normalized intensity
10 | CTTTGCCCTCCCTAAATCCAGAGGTATTTGGCCTAGGGAGATTAGAGTATCGGTCGA | 1.88 log2 normalized intensity
11 | TGCCCTGGACATATTTGTCTTCCTATCTCCGCCTAGGGAGATTAGAGTATCGGTCGA | 0.887 log2 normalized intensity
12 | CAGTAACTGTCATGGATGACCTCTTTTAGTGCCTAGGGAGATTAGAGTATCGGTCGA | 3.08 log2 normalized intensity
13 | CCTCTTGCGTGTTATCTATGGAACATGGACGCCTAGGGAGATTAGAGTATCGGTCGA | 2.24 log2 normalized intensity
14 | TGAACTTTGAACACCTCTTCTTTCTTCTCTGCCTAGGGAGATTAGAGTATCGGTCGA | 3.92 log2 normalized intensity
15 | TATCTTCGTATAGAAACAAGACAGAATGATGCCTAGGGAGATTAGAGTATCGGTCGA | -0.775 log2 normalized intensity
16 | GCTCCCTCCCCTCCTCCCTTGCTCACCCCAGCCTAGGGAGATTAGAGTATCGGTCGA | 5.91 log2 normalized intensity
17 | CACTCAATGCAGCAGCATTGGACCCTCCCAGCCTAGGGAGATTAGAGTATCGGTCGA | 5.46 log2 normalized intensity
18 | TGAGTAGTGTACGTTGTACCCCACAGGTATGCCTAGGGAGATTAGAGTATCGGTCGA | 2.94 log2 normalized intensity
19 | ACTTCTTTGTGATGTGTGGATTCAGCTCACGCCTAGGGAGATTAGAGTATCGGTCGA | 1.29 log2 normalized intensity
20 | TCACCCTCTCCACCCCCATGCAAGTTCCCAGCCTAGGGAGATTAGAGTATCGGTCGA | 5.26 log2 normalized intensity
21 | AATTACCATTCTTGAGGACAGGCCAAATCCGCCTAGGGAGATTAGAGTATCGGTCGA | 0.0816 log2 normalized intensity
22 | CCATGGTAAGAACTACAGTTGACCTTTGAAGCCTAGGGAGATTAGAGTATCGGTCGA | 7.38 log2 normalized intensity

Row | Sequence | binding signal
23 | GCTCTCCGTGGACTTTGCCCCCTACAGTTTGCCTAGGGAGATTAGAGTATCGGTCGA | 9.73 log2 normalized intensity
24 | CTTTATACCTGTACGTTACTCTGTACCTCGGCCTAGGGAGATTAGAGTATCGGTCGA | 1.19 log2 normalized intensity
25 | GAATTCTTGACTTTGGACTTTCAAAAGTTAGCCTAGGGAGATTAGAGTATCGGTCGA | 4.21 log2 normalized intensity
26 | CCCAGATATCTCTGGTAAACAGCTGACAATGCCTAGGGAGATTAGAGTATCGGTCGA | -0.967 log2 normalized intensity
27 | GTGCTCCCTCCCCCTGCATGAACCTTTGCTGCCTAGGGAGATTAGAGTATCGGTCGA | 3.19 log2 normalized intensity
28 | CAGGGGTCATCAGATAGATGGTCAGTGAACGCCTAGGGAGATTAGAGTATCGGTCGA | 1.44 log2 normalized intensity
29 | CCGTCCTGTCCTGGACTTTCCTTTGTTGGGGCCTAGGGAGATTAGAGTATCGGTCGA | 2.3 log2 normalized intensity
30 | GATGCTAGGTTTGTGAGTCCAAAGGTCAGCGCCTAGGGAGATTAGAGTATCGGTCGA | 9.14 log2 normalized intensity
31 | ACACACAATAAGGACTTTGGACCGTCTTGTGCCTAGGGAGATTAGAGTATCGGTCGA | 7.27 log2 normalized intensity
32 | ACGTCTGTTAACCAAGATACTGGGTCAGAGGCCTAGGGAGATTAGAGTATCGGTCGA | 1.11 log2 normalized intensity
33 | TTTAAAAACTTATCTTGTGACCTTTGACTCGCCTAGGGAGATTAGAGTATCGGTCGA | 8.33 log2 normalized intensity
34 | CCTTGCCCCACCCCCCACCCCAGAAGTATGGCCTAGGGAGATTAGAGTATCGGTCGA | 6.2 log2 normalized intensity
35 | AAGGCTGTCACACTGGCCTTTGCCCTCGCTGCCTAGGGAGATTAGAGTATCGGTCGA | 4.98 log2 normalized intensity
36 | GGGCCATGACCTTTACCCCCATTTGGTAATGCCTAGGGAGATTAGAGTATCGGTCGA | 6.29 log2 normalized intensity
37 | CTCCTCTCCAGCCCATCCTAAGCCCCAGGGGCCTAGGGAGATTAGAGTATCGGTCGA | 1.15 log2 normalized intensity
38 | CCTCTGCATTTGCTCCCTGACTTGGTTTACGCCTAGGGAGATTAGAGTATCGGTCGA | 1.67 log2 normalized intensity
39 | CTAGGCAATCCCATGACCTTTGTACTAATGGCCTAGGGAGATTAGAGTATCGGTCGA | 7.57 log2 normalized intensity
40 | TGAATTCTGCAGCAGATGGCCAGCCTTTGGGCCTAGGGAGATTAGAGTATCGGTCGA | -0.936 log2 normalized intensity
41 | TCTTCCTTTCTATCAGCTCTCCGTGGACTTGCCTAGGGAGATTAGAGTATCGGTCGA | 3.08 log2 normalized intensity
42 | CTCAGGTCAGGGAAGACTGATAAGAAAACTGCCTAGGGAGATTAGAGTATCGGTCGA | -0.891 log2 normalized intensity
43 | ACCTTTGCCTTCTTGACATCTCTCTCTGCAGCCTAGGGAGATTAGAGTATCGGTCGA | 1.17 log2 normalized intensity

— paper PMC10726135, “HNF4α isoforms regulate the circadian balance between carbohydrate and lipid metabolism in the liver”
